{"source": "the supplement of paper PMC7366291", "note": "Structures can show the parent of a compound that is named as a salt. ± gives the standard deviation of the averaged measurements.", "data": [{"test_system": "Danio rerio Tg(wt1b:EGFP) embryo, pronephros", "assay": "glomerular width (mean of left and right), fold change vs DMSO control; higher = wider glomerulus", "details": "25 µM; exposure: 24-48 hpf", "how_it_was_run": "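Features are reported as fold changes against the mean of same-day DMSO-treated embryos. Before that, values more than 2 SD away from the feature mean were excluded. The embryos, dechorionated Tg(wt1b:EGFP) zebrafish, had been exposed from 24 to 48 hpf at 28.5°C to 25 μM compound in 0.5% DMSO in HEPES-buffered E3 with 0.003% PTU, and distances and angles came from 16 manually set points on maximum projections of dorsal pronephros images in Fiji.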", "values": [{"smiles": "c1cnc(N2CCN(Cc3ccc4c(c3)OCO4)CC2)nc1", "note": "[Piribedil hydrochloride]", "glomerular width": "0.962 ± 0.028"}, {"smiles": "CCc1cc(C(N)=S)ccn1", "note": "[Ethionamide]", "glomerular width": "0.97628 ± 0.00041"}, {"smiles": "Cc1ccccc1OCC(O)CO", "note": "(stereo unspecified) [Mephenesin]", "glomerular width": "1.01 ± 0.012"}, {"smiles": "CN(C)CCOC(c1ccc(Cl)cc1)c1ccccn1", "note": "(stereo unspecified) [Carbinoxamine maleate salt]", "glomerular width": "0.999 ± 0.048"}, {"smiles": "CO[C@H]1/C=C/O[C@@]2(C)Oc3c(C)c(O)c4c(O)c(c(/C=N/N5CCN(C6CCCC6)CC5)c(O)c4c3C2=O)NC(=O)/C(C)=C\\C=C\\[C@H](C)[C@H](O)[C@@H](C)[C@@H](O)[C@@H](C)[C@H](OC(C)=O)[C@@H]1C", "note": "[Rifapentine]", "glomerular width": "0.985 ± 0.066"}, {"smiles": "Clc1cccc(Cl)c1NC1=NCCN1", "note": "[Clonidine hydrochloride]", "glomerular width": "1.001 ± 0.0053"}, {"smiles": "COc1ccnc(C[S+]([O-])c2nc3cc(OC(F)F)ccc3[nH]2)c1OC", "note": "(stereo unspecified) [Pantoprazole sodium]", "glomerular width": "1.042 ± 0.0056"}, {"smiles": "Nc1nc(=O)n([C@@H]2CS[C@H](CO)O2)cc1F", "note": "[(-)-Emtricitabine]", "glomerular width": "1.06 ± 0.019"}, {"smiles": "CC[C@H]1OC(=O)[C@H](C)[C@@H](O[C@H]2C[C@@](C)(OC)[C@@H](O)[C@H](C)O2)[C@H](C)[C@@H](O[C@@H]2O[C@H](C)C[C@H](N(C)C)[C@H]2O)[C@](C)(O)C[C@@H](C)CN(C)[C@H](C)[C@@H](O)[C@]1(C)O", "note": "[Azithromycin]", "glomerular width": "0.945 ± 0.022"}, {"smiles": "CCCOc1ccccc1-c1nc2[nH]nnc2c(=O)[nH]1", "note": "[Zaprinast]", "glomerular width": "0.99 ± 0.074"}, {"smiles": "Cc1cc(C(=O)NNCc2ccccc2)no1", "note": "[Isocarboxazid]", "glomerular width": "1.21 ± 0.067"}, {"smiles": "CCN(CC)CCOC(=O)C(Cc1cccc2ccccc12)CC1CCCO1", "note": "(stereo unspecified) [Nafronyl oxalate]", "glomerular width": "0.945 ± 0.058"}, {"smiles": "CN(C(=O)C(Cl)Cl)c1ccc(OC(=O)c2ccco2)cc1", "note": "[Diloxanide furoate]", "glomerular width": "0.777 ± 0.037"}, {"smiles": "CN(CCCCCCCCCCN(C)C(=O)Oc1cccc([N+](C)(C)C)c1)C(=O)Oc1cccc([N+](C)(C)C)c1", "note": "[Demecarium bromide]", "glomerular width": "0.923 ± 0.032"}, {"smiles": "OC(CCN1CCCC1)(c1ccccc1)C1CCCCC1", "note": "(stereo unspecified) [Procyclidine hydrochloride]", "glomerular width": "1.1 ± 0.013"}, {"smiles": "N/C(=N\\C(=O)c1nc(Cl)c(N)nc1N)NCc1ccccc1", "note": "[Benzamil hydrochloride]", "glomerular width": "1.05 ± 0.019"}, {"smiles": "CN1CCOC(c2ccccc2)c2ccccc2C1", "note": "(stereo unspecified) [Nefopam hydrochloride]", "glomerular width": "0.982 ± 0.05"}, {"smiles": "CN1CCN(CCCN2c3ccccc3Sc3ccc(Cl)cc32)CC1", "note": "[Prochlorperazine dimaleate]", "glomerular width": "1.01 ± 0.033"}, {"smiles": "CCCCCCCN(CC)CCCC(O)c1ccc(NS(C)(=O)=O)cc1", "note": "(stereo unspecified) [Ibutilide fumarate]", "glomerular width": "1.0672 ± 0.00094"}, {"smiles": "Cc1ccc(-c2ncc(Cl)cc2-c2ccc(S(C)(=O)=O)cc2)cn1", "note": "[Etoricoxib]", "glomerular width": "1.023 ± 0.0032"}, {"smiles": "CN1CCN(CCCN2c3ccccc3Sc3ccc(S(=O)(=O)N(C)C)cc32)CC1", "note": "[Thioproperazine dimesylate]", "glomerular width": "0.988 ± 0.028"}, {"smiles": "COc1cc2nc(N3CCN(C(=O)C4CCCO4)CC3)nc(N)c2cc1OC", "note": "(stereo unspecified) [Terazosin hydrochloride]", "glomerular width": "1.04 ± 0.027"}, {"smiles": "O=c1[nH]cc(F)c(=O)[nH]1", "note": "[5-fluorouracil]", "glomerular width": "1.02 ± 0.042"}, {"smiles": "Cc1ncc([N+](=O)[O-])n1CC(O)CCl", "note": "(stereo unspecified) [Ornidazole]", "glomerular width": "1.06 ± 0.028"}, {"smiles": "COc1ccccc1O", "note": "[Guaiacol]", "glomerular width": "1.007 ± 0.0036"}, {"smiles": "Cc1ccc(-c2cc(C(F)(F)F)nn2-c2ccc(S(N)(=O)=O)cc2)cc1", "note": "[Celecoxib]", "glomerular width": "0.913 ± 0.059"}]}, {"test_system": "Danio rerio Tg(wt1b:EGFP) embryo, pronephros", "assay": "fraction of imaged embryos annotated as normal kidney; higher = less nephrotoxic; extreme values may be limits of the assay", "details": "25 µM; exposure: 24-48 hpf", "how_it_was_run": "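The read-out is the proportion of embryos in each treatment manually annotated as normal-kidney. Exposure ran from 24 to 48 hpf at 28.5°C in 12-well plates, using dechorionated Tg(wt1b:EGFP) zebrafish embryos in 5 mM HEPES-buffered E3 with 0.003% PTU, 0.5% DMSO and 25 μM compound. For imaging, larvae were anaesthetised with tricaine, positioned dorsally in agarose-filled 96-well plates and captured by widefield fluorescence (470 nm, 10 z-slices), with scoring done on maximum projections.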", "values": [{"smiles": "Cc1cccc(C)c1NC(=O)CN1CCN(CCCC(c2ccc(F)cc2)c2ccc(F)cc2)CC1", "note": "[Lidoflazine]", "fraction of imaged embryos annotated as normal kidney": 0.167}, {"smiles": "O=C(N/N=C/c1ccc([N+](=O)[O-])o1)c1ccc(O)cc1", "note": "[Nifuroxazide]", "fraction of imaged embryos annotated as normal kidney": 0.833}, {"smiles": "COc1cc(OC)c(C(=O)CCCN2CCCC2)c(OC)c1", "note": "[Buflomedil hydrochloride]", "fraction of imaged embryos annotated as normal kidney": 0.917}, {"smiles": "CC(C)(C)C(=O)OCOC(=O)[C@@H]1N2C(=O)[C@@H](NC(=O)[C@H](N)c3ccccc3)[C@H]2SC1(C)C", "note": "[Pivampicillin]", "fraction of imaged embryos annotated as normal kidney": 1}, {"smiles": "N[C@@H](C(=O)N[C@@H]1C(=O)N2C(C(=O)O)=C(Cl)CC[C@H]12)c1ccccc1", "note": "[Loracarbef]", "fraction of imaged embryos annotated as normal kidney": 0.917}, {"smiles": "CC[N+](CC)(CC)CCC(O)(c1ccccc1)C1CCCCC1", "note": "(stereo unspecified) [Tridihexethyl chloride]", "fraction of imaged embryos annotated as normal kidney": 0.818}, {"smiles": "C#CCN(C)CCCOc1ccc(Cl)cc1Cl", "note": "[Clorgyline hydrochloride]", "fraction of imaged embryos annotated as normal kidney": 1}, {"smiles": "CC[N+](C)(C)c1cccc(O)c1", "note": "[Edrophonium chloride]", "fraction of imaged embryos annotated as normal kidney": 0.833}, {"smiles": "NC(CO)C(=O)NNCc1ccc(O)c(O)c1O", "note": "(stereo unspecified) [Benserazide hydrochloride]", "fraction of imaged embryos annotated as normal kidney": 0.667}, {"smiles": "O=C(OCC(O)CO)c1ccccc1Nc1ccnc2cc(Cl)ccc12", "note": "(stereo unspecified) [Glafenine hydrochloride]", "fraction of imaged embryos annotated as normal kidney": 0.833}, {"smiles": "COc1ccccc1OCC(O)COC(N)=O", "note": "(stereo unspecified) [Methocarbamol]", "fraction of imaged embryos annotated as normal kidney": 0.833}, {"smiles": "OCCN1C[C@H](O)[C@@H](O)[C@H](O)[C@H]1CO", "note": "[Miglitol]", "fraction of imaged embryos annotated as normal kidney": 0.909}, {"smiles": "OC(CCCN1CCCCC1)(c1ccccc1)c1ccccc1", "note": "[Diphenidol hydrochloride]", "fraction of imaged embryos annotated as normal kidney": 0.833}, {"smiles": "CCCN(CCC)C(=O)C(CCC(=O)O)NC(=O)c1ccccc1", "note": "(stereo unspecified) [Proglumide]", "fraction of imaged embryos annotated as normal kidney": 0.917}, {"smiles": "c1cnc(N2CCN(Cc3ccc4c(c3)OCO4)CC2)nc1", "note": "[Piribedil hydrochloride]", "fraction of imaged embryos annotated as normal kidney": 0.833}, {"smiles": "CCc1cc(C(N)=S)ccn1", "note": "[Ethionamide]", "fraction of imaged embryos annotated as normal kidney": 0.75}, {"smiles": "Cc1ccccc1OCC(O)CO", "note": "(stereo unspecified) [Mephenesin]", "fraction of imaged embryos annotated as normal kidney": 0.917}, {"smiles": "CN(C)CCOC(c1ccc(Cl)cc1)c1ccccn1", "note": "(stereo unspecified) [Carbinoxamine maleate salt]", "fraction of imaged embryos annotated as normal kidney": 0.9}, {"smiles": "CO[C@H]1/C=C/O[C@@]2(C)Oc3c(C)c(O)c4c(O)c(c(/C=N/N5CCN(C6CCCC6)CC5)c(O)c4c3C2=O)NC(=O)/C(C)=C\\C=C\\[C@H](C)[C@H](O)[C@@H](C)[C@@H](O)[C@@H](C)[C@H](OC(C)=O)[C@@H]1C", "note": "[Rifapentine]", "fraction of imaged embryos annotated as normal kidney": 0.909}, {"smiles": "Clc1cccc(Cl)c1NC1=NCCN1", "note": "[Clonidine hydrochloride]", "fraction of imaged embryos annotated as normal kidney": 0.583}, {"smiles": "COc1ccnc(C[S+]([O-])c2nc3cc(OC(F)F)ccc3[nH]2)c1OC", "note": "(stereo unspecified) [Pantoprazole sodium]", "fraction of imaged embryos annotated as normal kidney": 0.833}, {"smiles": "Nc1nc(=O)n([C@@H]2CS[C@H](CO)O2)cc1F", "note": "[(-)-Emtricitabine]", "fraction of imaged embryos annotated as normal kidney": 0.917}, {"smiles": "CC[C@H]1OC(=O)[C@H](C)[C@@H](O[C@H]2C[C@@](C)(OC)[C@@H](O)[C@H](C)O2)[C@H](C)[C@@H](O[C@@H]2O[C@H](C)C[C@H](N(C)C)[C@H]2O)[C@](C)(O)C[C@@H](C)CN(C)[C@H](C)[C@@H](O)[C@]1(C)O", "note": "[Azithromycin]", "fraction of imaged embryos annotated as normal kidney": 1}, {"smiles": "CCCOc1ccccc1-c1nc2[nH]nnc2c(=O)[nH]1", "note": "[Zaprinast]", "fraction of imaged embryos annotated as normal kidney": 0.727}, {"smiles": "Cc1cc(C(=O)NNCc2ccccc2)no1", "note": "[Isocarboxazid]", "fraction of imaged embryos annotated as normal kidney": 0.25}, {"smiles": "CCN(CC)CCOC(=O)C(Cc1cccc2ccccc12)CC1CCCO1", "note": "(stereo unspecified) [Nafronyl oxalate]", "fraction of imaged embryos annotated as normal kidney": 0.583}, {"smiles": "CN(C(=O)C(Cl)Cl)c1ccc(OC(=O)c2ccco2)cc1", "note": "[Diloxanide furoate]", "fraction of imaged embryos annotated as normal kidney": 0.25}, {"smiles": "CN(CCCCCCCCCCN(C)C(=O)Oc1cccc([N+](C)(C)C)c1)C(=O)Oc1cccc([N+](C)(C)C)c1", "note": "[Demecarium bromide]", "fraction of imaged embryos annotated as normal kidney": 1}, {"smiles": "OC(CCN1CCCC1)(c1ccccc1)C1CCCCC1", "note": "(stereo unspecified) [Procyclidine hydrochloride]", "fraction of imaged embryos annotated as normal kidney": 0.833}, {"smiles": "N/C(=N\\C(=O)c1nc(Cl)c(N)nc1N)NCc1ccccc1", "note": "[Benzamil hydrochloride]", "fraction of imaged embryos annotated as normal kidney": 0.917}, {"smiles": "CN1CCOC(c2ccccc2)c2ccccc2C1", "note": "(stereo unspecified) [Nefopam hydrochloride]", "fraction of imaged embryos annotated as normal kidney": 0.909}, {"smiles": "CN1CCN(CCCN2c3ccccc3Sc3ccc(Cl)cc32)CC1", "note": "[Prochlorperazine dimaleate]", "fraction of imaged embryos annotated as normal kidney": 0.833}, {"smiles": "CCCCCCCN(CC)CCCC(O)c1ccc(NS(C)(=O)=O)cc1", "note": "(stereo unspecified) [Ibutilide fumarate]", "fraction of imaged embryos annotated as normal kidney": 1}, {"smiles": "Cc1ccc(-c2ncc(Cl)cc2-c2ccc(S(C)(=O)=O)cc2)cn1", "note": "[Etoricoxib]", "fraction of imaged embryos annotated as normal kidney": 0.833}, {"smiles": "CN1CCN(CCCN2c3ccccc3Sc3ccc(S(=O)(=O)N(C)C)cc32)CC1", "note": "[Thioproperazine dimesylate]", "fraction of imaged embryos annotated as normal kidney": 0.917}, {"smiles": "COc1cc2nc(N3CCN(C(=O)C4CCCO4)CC3)nc(N)c2cc1OC", "note": "(stereo unspecified) [Terazosin hydrochloride]", "fraction of imaged embryos annotated as normal kidney": 0.833}, {"smiles": "O=c1[nH]cc(F)c(=O)[nH]1", "note": "[5-fluorouracil]", "fraction of imaged embryos annotated as normal kidney": 0.75}, {"smiles": "Cc1ncc([N+](=O)[O-])n1CC(O)CCl", "note": "(stereo unspecified) [Ornidazole]", "fraction of imaged embryos annotated as normal kidney": 0.75}, {"smiles": "COc1ccccc1O", "note": "[Guaiacol]", "fraction of imaged embryos annotated as normal kidney": 0.917}, {"smiles": "Cc1ccc(-c2cc(C(F)(F)F)nn2-c2ccc(S(N)(=O)=O)cc2)cc1", "note": "[Celecoxib]", "fraction of imaged embryos annotated as normal kidney": 0.833}]}]}
